# Data: PubChem BioAssay (NCATS)
# Records with an inconclusive call do not appear. Activity calls are given as the source filed them. Calls come from the whole dose curve; as a rule, active = well fitted curve in the direction sought with a large enough effect; inconclusive = small, poorly fitted or top-dose-only effect, or another doubt; inactive = no such curve, though single readings can be large; an effect the other way counts as inactive or inconclusive.
# How the values were obtained:
# [1] = Quantitative High-Throughput drug screen in 47 multiple myeloma cell lines against the NCATS MIPE library collection: KHM11_PLB cell viability assay (AID 1918962); note: nearly all actives have a fitted effect of over 35% in size
# Procedure, shortened: (§1)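 CellTiter-Glo luminescence (ATP) after 48 h compound exposure, 37C/5% CO2; 500 cells/well; MIPE 4.0 approved/investigational drugs pinned in; DMSO = 100%, media only = 0% viability.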
# [2] = Quantitative High-Throughput drug screen in 47 multiple myeloma cell lines against the NCATS MIPE library collection: JIM3_ECACC cell viability assay (AID 1918963; note: nearly all actives have a fitted effect of over 35% in size)
# Procedure, shortened: as §1
# [3] = Quantitative High-Throughput drug screen in 47 multiple myeloma cell lines against the NCATS MIPE library collection: KMS27_JCRB cell viability assay (AID 1918970); note: nearly all actives have a fitted effect of over 30% in size
# Procedure, shortened: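 Luminescent ATP read-out (CellTiter-Glo, 5 min at room temperature) after 48 h compound exposure of 500 KMS27_JCRB cells per well; DMSO wells define full viability and media-only wells zero.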
# [4] = Quantitative High-Throughput drug screen in 47 multiple myeloma cell lines against the NCATS MIPE library collection: JIM1_ECACC cell viability assay (AID 1918964)
# Procedure, shortened: (§2)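 Luminescent ATP measurement with CellTiter-Glo gives viability, scaled between DMSO-only wells (100%) and media-only wells (0%). Cells, 500 per well, faced library compounds for 48 hours at 37C.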
# [5] = Quantitative High-Throughput drug screen in 47 multiple myeloma cell lines against the NCATS MIPE library collection: H1112_PLB cell viability assay (AID 1918967; note: nearly all actives have a fitted effect of over 30% in size)
# Procedure, shortened: as §2
# [6] = Quantitative High-Throughput drug screen in 47 multiple myeloma cell lines against the NCATS MIPE library collection: JJN3_DSMZ cell viability assay (AID 1918966; note: nearly all actives have a fitted effect of over 50% in size)
# Procedure, shortened: as §2
# [7] = Quantitative High-Throughput drug screen in 47 multiple myeloma cell lines against the NCATS MIPE library collection: Karpas25_ECACC cell viability assay (AID 1918968; note: nearly all actives have a fitted effect of over 35% in size)
# Procedure, shortened: as §2
# [8] = Quantitative High-Throughput drug screen in 47 multiple myeloma cell lines against the NCATS MIPE library collection: INA6_PLB cell viability assay (AID 1918965; note: nearly all actives have a fitted effect of over 55% in size)
# Procedure, shortened: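 Myeloma cells (500 per well) were exposed to MIPE 4.0 compounds by pin transfer and incubated 48 hours at 37C, 5% CO2. Viability was read as ATP by CellTiter-Glo luminescence, normalised to DMSO (100%) and media-only (0%) wells.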
# Potency is the fitted concentration of half-maximal effect.
compound,measurement,setting,value
CC(C)(C)OC(=O)N[C@H]1CCCCCC=C[C@@H]2C[C@@]2(C(=O)NS(=O)(=O)C2CC2)NC(=O)[C@@H]2C[C@@H](OC(=O)N3Cc4cccc(F)c4C3)CN2C1=O,Potency,[1],inactive
same,Potency,[2],inactive
same,Potency,[3],inactive
O=C1C[C@@H](c2ccc(O)cc2)Oc2cc(O)cc(O)c21,Potency,[1],inactive
same,Potency,[2],inactive
same,Potency,[4],inactive
same,Potency,[5],inactive
same,Potency,[3],0.0118 µM (active)
CN(C)CCC=C1c2ccccc2COc2ccc(CC(=O)O)cc21,Potency,[2],inactive
same,Potency,[4],inactive
same,Potency,[3],inactive
CO[C@H]1C[C@@H]2CC[C@@H](C)[C@@](O)(O2)C(=O)C(=O)N2CCCC[C@@H]2C(=O)O[C@H]([C@H](C)C[C@@H]2CC[C@H](OCCO)[C@H](OC)C2)CC(=O)[C@H](C)C=C(C)[C@@H](O)[C@@H](OC)C(=O)[C@H](C)C[C@H](C)C=CC=CC=C1C,Potency,[1],inactive
same,Potency,[6],6.62 µM (active)
same,Potency,[7],1.05 µM (active)
N[C@H](CSC(c1ccccc1)(c1ccccc1)c1ccccc1)C(=O)O,Potency,[2],10.5 µM (active)
same,Potency,[4],14.8 µM (active)
same,Potency,[8],7.43 µM (active)
same,Potency,[3],18.7 µM (active)
O=c1c(-c2ccc(O)cc2)coc2cc(OC3O[C@H](CO)[C@H](O)[C@H](O)[C@H]3O)cc(O)c12 (stereo partly specified),Potency,[2],4.69 µM (active)
same,Potency,[4],inactive
same,Potency,[8],10.5 µM (active)
same,Potency,[7],3.32 µM (active)
COc1cccc([C@@H](C)NCCCc2ccccc2Cl)c1,Potency,[1],inactive
same,Potency,[2],inactive
same,Potency,[6],inactive
CC(C)[C@H](CO)Nc1nc(Nc2ccc(C(=O)O)c(Cl)c2)c2ncn(C(C)C)c2n1,Potency,[1],0.0148 µM (active)
same,Potency,[8],0.059 µM (active)
CC(=O)OC1C(C)OC(Oc2c(-c3ccc(O)cc3)oc3cc(O)cc(O)c3c2=O)C(O)C1OC(C)=O (stereo unspecified),Potency,[1],inactive
same,Potency,[2],inactive
same,Potency,[8],9.35 µM (active)
same,Potency,[5],inactive
CC(C)n1nc(-c2ccc3oc(N)nc3c2)c2c(N)ncnc21,Potency,[2],0.0074 µM (active)
same,Potency,[8],0.0093 µM (active)
same,Potency,[6],0.0074 µM (active)
Nc1ncnc2c1nc(Cl)n2[C@@H]1O[C@H](CO)[C@@H](O)[C@@H]1O,Potency,[1],6.62 µM (active)
same,Potency,[4],16.6 µM (active)
same,Potency,[8],2.09 µM (active)
same,Potency,[6],16.6 µM (active)
same,Potency,[3],20.9 µM (active)
CCC(CC)[C@H](NC(C)=O)[C@@H]1[C@H](O)[C@@H](C(=O)O)C[C@@H]1N=C(N)N,Potency,[1],inactive
same,Potency,[2],inactive
same,Potency,[8],inactive
same,Potency,[6],inactive
same,Potency,[5],inactive
same,Potency,[7],inactive
same,Potency,[3],inactive
COC[C@@H](c1ccc(C(F)(F)F)cc1)N1CCN(C2(C)CCN(C(=O)c3c(C)ncnc3C)CC2)C[C@H]1C,Potency,[1],inactive
same,Potency,[8],26.4 µM (active)
same,Potency,[5],13.2 µM (active)
same,Potency,[7],8.33 µM (active)
same,Potency,[3],inactive
CON=C(C(=O)N[C@@H]1C(=O)N2C(C(=O)OCOC(=O)C(C)(C)C)=C(C=Cc3scnc3C)CS[C@H]12)c1csc(N)n1,Potency,[1],18.7 µM (active)
same,Potency,[2],inactive
same,Potency,[8],18.7 µM (active)
same,Potency,[5],inactive
O=C(O)[C@H]1O[C@H](Oc2cc3oc(-c4ccccc4)cc(=O)c3c(O)c2O)[C@H](O)[C@@H](O)[C@H]1O,Potency,[1],20.9 µM (active)
same,Potency,[8],inactive
same,Potency,[6],13.2 µM (active)
same,Potency,[5],inactive
Cc1ccc(/C=N/NC(=O)c2ccccc2Oc2ccccc2)o1,Potency,[2],23.5 µM (active)
same,Potency,[8],16.6 µM (active)
CS(=O)(=O)N(Cc1ccco1)CC(O)Cn1c2ccccc2c2ccccc21 (stereo unspecified),Potency,[2],14.8 µM (active)
same,Potency,[4],inactive
same,Potency,[8],18.7 µM (active)
same,Potency,[7],6.62 µM (active)
same,Potency,[3],inactive
O=C(NC1CCOCC1)c1ccc(-c2cc(-c3cn[nH]c3-c3ccccn3)ccn2)cc1,Potency,[2],inactive
same,Potency,[8],inactive
same,Potency,[6],inactive
same,Potency,[5],inactive
CO[C@H]1C[C@@H]2CC[C@@H](C)[C@@](O)(O2)C(=O)C(=O)N2CCCC[C@@H]2C(=O)O[C@H]([C@H](C)C[C@@H]2CC[C@H](OC(=O)C(C)(CO)CO)[C@H](OC)C2)CC(=O)[C@H](C)C=C(C)[C@@H](O)[C@@H](OC)C(=O)[C@H](C)C[C@H](C)C=CC=CC=C1C,Potency,[2],20.9 µM (active)
same,Potency,[7],13.2 µM (active)
NC(=O)NN=Cc1ccc([N+](=O)[O-])o1,Potency,[7],16.6 µM (active)
same,Potency,[3],14.8 µM (active)
NC(=O)c1cccc2[nH]c(-c3ccc([C@H]4CCCN4)cc3F)nc12,Potency,[2],14.8 µM (active)
same,Potency,[8],14.8 µM (active)
same,Potency,[3],23.5 µM (active)
N[C@@]1(C(=O)O)CS(=O)(=O)[C@H]2[C@H](C(=O)O)[C@H]21,Potency,[8],14.8 µM (active)
COc1cc(Nc2ncc(F)c(Nc3ccc4c(n3)NC(=O)C(C)(C)O4)n2)cc(OC)c1OC,Potency,[2],0.935 µM (active)
same,Potency,[8],1.18 µM (active)
same,Potency,[7],1.66 µM (active)
CCNc1cc(NC2CCC(O)CC2)nc(Nc2ccc3c(ccn3Cc3ccccc3)c2)n1 (stereo unspecified),Potency,[2],20.9 µM (active)
same,Potency,[8],16.6 µM (active)
same,Potency,[7],18.7 µM (active)
CC(C)=CC[C@@H](O)C1=CC(=O)c2c(O)ccc(O)c2C1=O,Potency,[2],16.6 µM (active)
same,Potency,[8],0.296 µM (active)
same,Potency,[6],0.372 µM (active)
same,Potency,[3],20.9 µM (active)
CO[C@H]1C[C@@H]2CC[C@@H](C)[C@@](O)(O2)C(=O)C(=O)N2CCCC[C@@H]2C(=O)O[C@H]([C@H](C)C[C@@H]2CC[C@H](OP(C)(C)=O)[C@H](OC)C2)CC(=O)[C@H](C)C=C(C)[C@@H](O)[C@@H](OC)C(=O)[C@H](C)C[C@H](C)C=CC=CC=C1C,Potency,[5],18.7 µM (active)
Cc1nnc(C(C)C)n1C1C[C@H]2CC[C@@H](C1)N2CC[C@H](NC(=O)C1CCC(F)(F)CC1)c1ccccc1 (stereo partly specified),Potency,[2],inactive
same,Potency,[5],14.8 µM (active)
